Results filed as inconclusive are left out. Entries that show only a call come without a potency. A number with no mark means an inactive call. The source made the active and inactive calls. The call rests on the fitted dose curve; in most records, active means well fitted curve in the direction sought with a large enough effect; inconclusive means small, poorly fitted or top-dose-only effect, or another doubt; inactive means no such curve, though single readings can be large; an effect the other way counts as inactive or inconclusive.
How the values were obtained:
[1] = target: Rap guanine nucleotide exchange factor 3 (Homo sapiens) (UniProt O95398); assay: Confirmatory qHTS for antagonist of cAMP-regulated guanine nucleotide exchange factor 3 (EPAC1) (AID 1645880); further: nearly all actives have a fitted effect of over 55% in size; further: potency means the concentration at half of the fitted maximal effect
Sequence of Rap guanine nucleotide exchange factor 3 (Homo sapiens) (O95398 whole entry, looked up): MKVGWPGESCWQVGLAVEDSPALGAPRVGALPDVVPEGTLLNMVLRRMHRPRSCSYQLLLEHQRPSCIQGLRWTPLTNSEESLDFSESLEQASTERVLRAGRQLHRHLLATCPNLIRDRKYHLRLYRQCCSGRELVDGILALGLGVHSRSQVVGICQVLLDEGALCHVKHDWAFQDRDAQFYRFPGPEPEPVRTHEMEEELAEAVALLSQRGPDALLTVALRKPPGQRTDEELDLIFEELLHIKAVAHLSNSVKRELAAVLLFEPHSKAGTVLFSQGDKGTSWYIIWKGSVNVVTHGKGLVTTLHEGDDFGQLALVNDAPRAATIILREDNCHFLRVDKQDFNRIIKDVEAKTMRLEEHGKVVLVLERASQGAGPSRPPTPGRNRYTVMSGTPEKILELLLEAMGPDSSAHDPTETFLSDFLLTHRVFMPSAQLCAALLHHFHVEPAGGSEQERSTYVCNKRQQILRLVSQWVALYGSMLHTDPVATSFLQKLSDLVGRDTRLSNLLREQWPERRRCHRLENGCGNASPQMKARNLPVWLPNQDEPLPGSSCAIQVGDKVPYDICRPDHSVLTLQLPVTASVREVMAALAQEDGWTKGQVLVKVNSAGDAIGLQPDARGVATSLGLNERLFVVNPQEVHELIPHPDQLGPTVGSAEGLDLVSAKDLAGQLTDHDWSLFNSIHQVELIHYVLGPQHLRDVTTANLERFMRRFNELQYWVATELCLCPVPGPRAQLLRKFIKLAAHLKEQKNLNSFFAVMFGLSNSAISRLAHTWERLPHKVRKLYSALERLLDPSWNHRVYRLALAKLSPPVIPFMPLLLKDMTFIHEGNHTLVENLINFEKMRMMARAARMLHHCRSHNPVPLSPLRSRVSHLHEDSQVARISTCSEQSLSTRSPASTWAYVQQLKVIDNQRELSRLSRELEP
Outline: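 Nucleotide exchange uses 100 nM EPAC1, 250 nM RAP1B-BODIPY-GDP and 50 uM GDP, with compounds in a concentration-titration series. After 5 min at room temperature, fluorescence (480 nm ex/540 nm em) is read every 5 min for 30 min. Data are normalized to control ATA and DMSO.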

[2] = target: Rap guanine nucleotide exchange factor 3 (Homo sapiens) (UniProt O95398); assay: Confirmatory qHTS for agonist of cAMP-regulated guanine nucleotide exchange factor 3 (EPAC1) (AID 1645881);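 further: EPAC1 catalysed release of BODIPY-GDP from Rap1B seen as fluorescence loss; nearly all actives have a fitted effect of over 75% in size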
[3] = target: Rap guanine nucleotide exchange factor 4 (Homo sapiens) (UniProt Q8WZA2); assay: Confirmatory qHTS for agonist of cAMP-regulated guanine nucleotide exchange factor 4 (EPAC2) (AID 1645884);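 further: nucleotide exchange releases bodipy-GDP from Rap1 and this lowers its fluorescence; nearly all actives have a fitted effect of over 65% in size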
Sequence of Rap guanine nucleotide exchange factor 4 (Homo sapiens) (Q8WZA2 whole entry, looked up): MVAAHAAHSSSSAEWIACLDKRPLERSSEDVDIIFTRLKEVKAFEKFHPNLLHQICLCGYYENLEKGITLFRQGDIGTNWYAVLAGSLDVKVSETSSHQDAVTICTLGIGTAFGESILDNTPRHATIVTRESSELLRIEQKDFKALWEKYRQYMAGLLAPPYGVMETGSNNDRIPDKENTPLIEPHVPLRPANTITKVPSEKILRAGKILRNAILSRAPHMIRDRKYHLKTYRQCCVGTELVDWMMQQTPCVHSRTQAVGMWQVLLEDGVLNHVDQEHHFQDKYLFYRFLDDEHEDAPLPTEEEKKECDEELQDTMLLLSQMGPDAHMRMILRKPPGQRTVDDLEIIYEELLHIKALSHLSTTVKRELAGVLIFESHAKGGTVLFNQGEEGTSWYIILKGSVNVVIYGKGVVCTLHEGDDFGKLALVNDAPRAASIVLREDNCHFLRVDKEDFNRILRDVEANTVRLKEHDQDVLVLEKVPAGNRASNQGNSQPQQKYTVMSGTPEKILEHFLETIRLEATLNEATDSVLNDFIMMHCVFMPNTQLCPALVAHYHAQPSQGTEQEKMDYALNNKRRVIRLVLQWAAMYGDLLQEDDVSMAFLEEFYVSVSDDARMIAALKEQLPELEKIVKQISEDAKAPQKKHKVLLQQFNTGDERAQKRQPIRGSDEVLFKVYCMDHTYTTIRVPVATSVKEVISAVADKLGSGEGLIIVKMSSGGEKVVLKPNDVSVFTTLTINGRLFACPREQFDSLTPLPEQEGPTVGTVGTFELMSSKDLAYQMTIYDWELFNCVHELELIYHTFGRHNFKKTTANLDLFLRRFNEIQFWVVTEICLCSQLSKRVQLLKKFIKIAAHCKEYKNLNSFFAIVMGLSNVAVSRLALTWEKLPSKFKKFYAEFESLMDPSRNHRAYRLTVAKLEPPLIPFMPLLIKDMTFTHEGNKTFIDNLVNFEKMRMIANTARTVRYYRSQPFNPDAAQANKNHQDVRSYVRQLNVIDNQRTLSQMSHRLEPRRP

[4] = target: Rap guanine nucleotide exchange factor 4 (Homo sapiens) (UniProt Q8WZA2); assay: Confirmatory qHTS for antagonist of cAMP-regulated guanine nucleotide exchange factor 4 (EPAC2) (AID 1645885); further: nearly all actives have a fitted effect of over 25% in size; further: potency means the concentration at half of the fitted maximal effect
[5] = target: Rap guanine nucleotide exchange factor 3 (Homo sapiens) (UniProt O95398); assay: Counterscreen qHTS for antagonist of cAMP-regulated guanine nucleotide exchange factor 3 (EPAC1) (AID 1645888);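 further: fluorescence loss as bound BODIPY-GDP is released from Rap1B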
Outline: (§1)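 Measured: fluorescence of BODIPY-GDP bound to Rap1B, which falls as exchange proceeds. Conditions include 50 uM competing GDP, 5 and 30 min reads, and a later cAMP challenge for antagonist detection.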

[6] = target: Rap guanine nucleotide exchange factor 3 (Homo sapiens) (UniProt O95398); assay: Counterscreen qHTS for agonist of cAMP-regulated guanine nucleotide exchange factor 3 (EPAC1) (AID 1645889); further: nearly all actives have a fitted effect of over 40% in size
Outline: as §1

SMILES	Potency [1]	Potency [2]	Potency [3]	Potency [4]	Potency [5]	Potency [6]	activation [3]	activity change, negative = inhibition [5]	activation [6]	outcome [4]
Cc1nc2c(C(=O)NCCC(C)C)c[nH]n2c(=O)c1Cl	inactive	inactive	inactive	84.9 µM (active)	inactive	inactive	–	–	–	–
COC1=CC(=O)c2c(ccc3ncnc(N)c23)C1=O	19 µM (active)	inactive	inactive	26.9 µM (active)	inactive	inactive	–	–	–	–
Cc1cc(=O)n2c(sc3ccccc32)c1C#N	inactive	inactive	–	inactive	–	–	-1.37% [at 17.1 µM, percent relative to cAMP agonist control]	11.2% [at 30.8 µM]	22.2% [at 30.8 µM]	–
CC(C)CNC(=O)c1[nH]c(C(F)(F)F)nc1-c1ccccc1	inactive	inactive	–	inactive	–	–	3.83% [at 17.1 µM, percent relative to cAMP agonist control]	-17.1% [at 30.8 µM]	30.5% [at 30.8 µM]	–
CC1Cc2cc(C(=O)O)ccc2O1 (stereo not drawn)	inactive	inactive	inactive	inactive	inactive	inactive	–	–	–	–
Oc1ccc(NCc2ccccc2OCc2ccccc2)cc1	inactive	inactive	inactive	inactive	inactive	–	–	–	20.2% [at 30.8 µM]	–
CCc1ccc(-c2nc(CS(=O)CC(=O)NCc3cccnc3)c(C)o2)cc1 (stereo not drawn)	inactive	inactive	inactive	inactive	inactive	inactive	–	–	–	–
CCCCC(Sc1nc2cc3c(cc2c(=O)n1CCCC(=O)NCc1ccc2c(c1)OCO2)OCO3)C(=O)OCC (stereo not drawn)	inactive	inactive	inactive	–	inactive	inactive	–	–	–	inactive [at 12.7 µM]
CCOc1cc(/C=N/Nc2nc(-c3cccs3)c(NC(C)=O)s2)ccc1O	inactive	inactive	inactive	inactive	inactive	inactive	–	–	–	–
COC(=O)CSc1nc(C)cc(Oc2ccccc2)n1	inactive	inactive	inactive	inactive	inactive	inactive	–	–	–	–
CCOc1cc(/C=N/NC(=O)c2ccc3c(c2)OCCO3)cc(Br)c1O	30.1 µM (active)	inactive	inactive	inactive	inactive	inactive	–	–	–	–
O=C1S/C(=C\c2ccc(O)c([N+](=O)[O-])c2)C(=O)N1c1ccccc1Cl	75.7 µM (active)	inactive	inactive	47.8 µM (active)	inactive	inactive	–	–	–	–
CC1CN(C(=O)COC(=O)COc2ccc(C#N)cc2)CC(C)O1 (stereo not drawn)	inactive	inactive	–	inactive	–	–	-1.51% [at 17.1 µM, percent relative to cAMP agonist control]	-3.73% [at 30.8 µM]	1.53% [at 30.8 µM]	–
CC(=O)NC(c1ccco1)c1cc(Cl)c2cccnc2c1O (stereo not drawn)	inactive	inactive	inactive	inactive	inactive	inactive	–	–	–	–
Cc1ccc(Cl)cc1NC(=O)C(C)n1nc(-c2ccccc2)ccc1=O (stereo not drawn)	inactive	inactive	inactive	inactive	inactive	inactive	–	–	–	–
Cc1ccccc1S(=O)(=O)N1C(c2ccc(Cl)c(Cl)c2)CC=C(C(=O)O)C1c1cccc(Br)c1 (stereo not drawn)	75.7 µM (active)	inactive	inactive	inactive	inactive	inactive	–	–	–	–
CC1CCCN(CC(=O)Nc2cc(Cl)ccc2Oc2ccccc2)C1 (stereo not drawn)	inactive	inactive	inactive	inactive	inactive	inactive	–	–	–	–
CC(C)CC(C(=O)NC1CCCCC1)N(Cc1ccccc1)C(=O)c1snc(C(N)=O)c1N (stereo not drawn)	inactive	inactive	–	inactive	–	–	1.37% [at 17.1 µM, percent relative to cAMP agonist control]	-17.8% [at 30.8 µM]	19% [at 30.8 µM]	–
